The source of these data is PubChem BioAssay.

In experiment [1] the test system is XIP peptide (Xip251-270) binding. The experiment is described as follows: small-molecule binders of XIP peptide, primary screen, biochemical, small-molecule microarray, fluorescence 635/667 nm, 0.1 µg/mL protein (AID 1182). To be noted: fluorescent protein binding, 635 nm, higher = more signal, called active from +8 up or from −8 down.
The subject of another experiment is XIP peptide (Xip251-270). Briefly: small-molecule binders of XIP peptide, primary screen, biochemical, small-molecule microarray, fluorescence 635/667 nm, 0.5 µg/mL protein (AID 1183). To be noted: small-molecule microarray binding, fluorescence 635 nm; higher = more signal.
A short description of experiment [2]: Plasmodium falciparum growth inhibition, primary screen, strain 3D7, DAPI fluorescence, 100 nL (AID 1184).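 Note: parasites grown inside human red blood cells in medium with human serum.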 As to conditions: P. falciparum 3D7 growth, 3 d, higher = more signal.
Experiment [3] concerns the target Homeobox protein Hox-A13 (Mus musculus) (UniProt Q62424). The experiment is described as follows: inhibitors of HoxA13-DNA binding, primary screen, biochemical, fluorescence polarization, labeled oligonucleotide (AID 1185). As to conditions: 15 min, higher = more signal, called active from +8 up or from −8 down. A general note: Polarisation of emitted light reports the rotation of a fluorescent probe.

A short description of experiment [4]: inhibitors of hydroxyurea-induced Chk1 phosphorylation, primary screen, imaging, HeLa, phospho-Chk1 antibody, percent positive cells (AID 1186). To be noted: hydroxyurea-induced phospho-Chk1 immunofluorescence imaging, higher = more signal.
A short description of experiment [5]: inhibitors of hydroxyurea-induced Chk1 phosphorylation, primary screen, imaging, HeLa, phospho-Chk1 nuclear intensity (AID 1187). To be noted: hydroxyurea-induced phospho-Chk1 immunofluorescence imaging, higher = more signal.

The source made the active and inactive calls. Unless noted, the rule behind the calls is not given here.

Sequence of Homeobox protein Hox-A13 (Mus musculus) (Q62424 whole entry, looked up): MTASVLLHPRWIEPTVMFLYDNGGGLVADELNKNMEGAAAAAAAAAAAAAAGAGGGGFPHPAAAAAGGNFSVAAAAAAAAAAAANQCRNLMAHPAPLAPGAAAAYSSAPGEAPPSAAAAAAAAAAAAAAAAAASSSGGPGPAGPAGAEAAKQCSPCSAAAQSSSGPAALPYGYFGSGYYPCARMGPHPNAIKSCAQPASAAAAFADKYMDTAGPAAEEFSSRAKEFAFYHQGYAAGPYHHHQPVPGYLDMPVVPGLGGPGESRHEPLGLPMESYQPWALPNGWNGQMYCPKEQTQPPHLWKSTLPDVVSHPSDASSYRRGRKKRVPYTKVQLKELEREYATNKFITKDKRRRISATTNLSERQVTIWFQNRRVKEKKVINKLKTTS

As for `COCCOC(=O)N1C(=O)[C@@]2(c3ccccc31)[C@H](C(N)=O)[C@H]1C(=O)O[C@H](c3ccccc3)[C@H](c3ccccc3)N1[C@@H]2c1ccccc1OCCO`, the composite z-score in experiment [1] is 3 (inactive); in the experiment on XIP peptide (Xip251-270), 0.801. Also, the z-score was -0.418 in experiment [2], -4.4 (inactive) in experiment [3], 0.228 (inactive) in experiment [4] and 0.42 (inactive) in experiment [5].

Consider `COc1ccccc1CN1C(=O)c2ccccc2[C@@H](C(=O)NCC(F)(F)F)[C@@H]1c1ccc(CO)cc1`, for which the composite z-score in experiment [1] is -0.51 (inactive); in the experiment with XIP peptide (Xip251-270), 0.561. In addition, the z-score in experiment [2] is -1.19; in experiment [3] it was -2.99 (inactive); in experiment [4] it was -0.188 (inactive); in experiment [5], 0.158 (inactive).

On to `CC(C)C[C@@H]1NC(=O)[C@H]2C[C@@H](C(=O)NCCCCCCN(C)C)[C@@H](c3cccc(OCCO)c3)N2C1=O`, for which the composite z-score in experiment [1] is 2.09 (inactive); with XIP peptide (Xip251-270) it was 0.905. The z-score is 0.063 in experiment [2], -4 (inactive) in experiment [3], -0.111 (inactive) in experiment [4] and 0.186 (inactive) in experiment [5].

Regarding `O=C1C2C=CC(C(O)c3ccc([N+](=O)[O-])cc3)N(Nc3ccc([N+](=O)[O-])cc3)C2C(=O)N1c1ccccc1` (stereo unspecified), the composite z-score is 1.39 (inactive) in experiment [1] and 0.813 in the experiment with XIP peptide (Xip251-270). The z-score in experiment [2] was -0.498; in experiment [3], -4.02 (inactive); in experiment [4], 0.822 (inactive); in experiment [5] it was -0.512 (inactive).

Take `COCCOC(=O)N1C(=O)[C@@]2(c3cc(C#CC4(O)CCCCCC4)ccc31)[C@H](c1ccc(OCCO)cc1)N1[C@H](c3ccccc3)[C@H](c3ccccc3)OC(=O)[C@H]1[C@@H]2C(=O)NC[C@H](O)c1ccccc1`: the composite z-score was 0.437 (inactive) in experiment [1] and 0.723 in the experiment on XIP peptide (Xip251-270). Also, the z-score in experiment [2] was -2.27; in experiment [3], 2.7 (inactive); in experiment [4], 0.0412 (inactive); in experiment [5], 0.0764 (inactive).

For `[N-]=[N+]=NCc1ccccc1[C@@H]1OC(c2ccc(OCCCO)cc2)=N[C@]1(Cc1ccccc1)C(=O)N1CCOCC1`, the results for the composite z-score (in experiment [1]; in the experiment with XIP peptide (Xip251-270)) were 0.713 (inactive) and 0.841, respectively. Further, the z-score was -2.33 in experiment [2], -4.99 (inactive) in experiment [3], -0.449 (inactive) in experiment [4] and -1.03 (inactive) in experiment [5].

`COC(=O)C1(C)C=C2C(=C(c3ccccc3)C(=O)C2C)CN1` (stereo unspecified): the composite z-score was -0.21 (inactive) in experiment [1] and 0.923 in the experiment with XIP peptide (Xip251-270). Further, the z-score is -0.0619 in experiment [2], -7.29 (inactive) in experiment [3], 0.74 (inactive) in experiment [4] and 0.84 (inactive) in experiment [5].

Turning to `O[C@@H](Cc1ccccc1)[C@H]1C2C=CCCC(c3ccccc3)=C2CN1Cc1cccc(Cl)c1` (stereo partly specified), the values for the composite z-score (in experiment [1]; with XIP peptide (Xip251-270)) were -0.241 (inactive) and 0.27, respectively. Also, the z-score was 0.514 in experiment [2], -5.87 (inactive) in experiment [3], -0.215 (inactive) in experiment [4] and 0.0934 (inactive) in experiment [5].

Take `COC(=O)c1c(CC[C@@H](CO)NC(=O)N[C@H](Cc2ccccc2)Cn2cc(-c3ccccc3N)nn2)oc(C(C)=O)c1C(=O)OC`: the composite z-score in experiment [1] is 0.0074 (inactive); in the experiment on XIP peptide (Xip251-270) it was 0.0678. Further, the z-score in experiment [2] is -1.29; in experiment [3], -5.26 (inactive); in experiment [4], -0.125 (inactive); in experiment [5] it was 0.189 (inactive).

As to `COc1ccccc1CN1C(=O)c2ccccc2[C@@]2(Cc3ccccc3N(C(C)C)C2=O)[C@@H]1c1ccc(CO)cc1`, the composite z-score in experiment [1] was 0.496 (inactive); in the experiment with XIP peptide (Xip251-270) it was 0.854. The z-score in experiment [2] is 0.559; in experiment [3] it was -0.215 (inactive); in experiment [4], -0.014 (inactive); in experiment [5], 0.36 (inactive).

Take `COCCCNC(=O)[C@@]1(CCS(=O)(=O)c2ccccc2)N=C(c2ccc(OCCCO)cc2)O[C@H]1c1ccccc1`: the composite z-score is 1.3 (inactive) in experiment [1] and 0.875 in the experiment with XIP peptide (Xip251-270). In addition, the z-score is -1.62 in experiment [2], -6.18 (inactive) in experiment [3], -0.213 (inactive) in experiment [4] and -0.2 (inactive) in experiment [5].

Take `CCCCCN1CC=CC23O[C@@H]4C=CCOC(=O)[C@@H]4[C@H]2C(=O)N(C(CO)C(C)C)[C@@H]3C1=O` (stereo partly specified): the figures for the composite z-score (in experiment [1]; in the experiment with XIP peptide (Xip251-270)) were 0.824 (inactive) and 0.907, respectively. The z-score was -0.303 in experiment [2], -4.81 (inactive) in experiment [3], -0.0211 (inactive) in experiment [4] and 0.0917 (inactive) in experiment [5].

As to `CC(C)N1CC=CC23O[C@@H]4C=CCCOC(=O)C4[C@H]2C(=O)N(CCCCCCO)[C@@H]3C1=O` (stereo partly specified), the composite z-score is -0.543 (inactive) in experiment [1] and 0.645 in the experiment with XIP peptide (Xip251-270). In addition, the z-score in experiment [2] was 0.0012; in experiment [3] it was -2.29 (inactive); in experiment [4] it was -0.478 (inactive); in experiment [5], -0.286 (inactive).

Take `O=C1c2ccccc2[C@@]2(Cc3ccccc3N(C3CC3)C2=O)[C@H](c2ccc(CO)cc2)N1Cc1ccccc1C(F)(F)F`: the values for the composite z-score (in experiment [1]; in the experiment with XIP peptide (Xip251-270)) were -0.27 (inactive) and 0.926, respectively. Besides, the z-score in experiment [2] is -1.42; in experiment [3] it was -2 (inactive); in experiment [4] it was 0.0523 (inactive); in experiment [5], 0.145 (inactive).

Consider `NCCCCCNC(=O)[C@@H]1C[C@@H]2C(=O)N3CCC[C@H]3C(=O)N2[C@@H]1c1cccc(OCCO)c1`, for which the composite z-score in experiment [1] is 0.536 (inactive); in the experiment with XIP peptide (Xip251-270), -0.0496. For the same molecule, the z-score in experiment [2] was 0.398; in experiment [3], -3.71 (inactive); in experiment [4] it was 0.0592 (inactive); in experiment [5] it was 0.182 (inactive).

For the molecule `NC(=O)NCC#Cc1ccc2c(c1)[C@]1(C(=O)N2)[C@H](c2ccc(O)cc2)N2[C@H](c3ccccc3)[C@H](c3ccccc3)OC(=O)[C@H]2[C@@H]1C(=O)N1CCCCCCC1`, the results for the composite z-score (in experiment [1]; in the experiment on XIP peptide (Xip251-270)) were 0.145 (inactive) and 0.469, respectively. The z-score in experiment [2] is 0.308; in experiment [3], 1.52 (inactive); in experiment [4], -0.374 (inactive); in experiment [5], -0.693 (inactive).
